According to PubChem BioAssay (NCI):
This is part of a sample that, as a whole, favours compounds with a hit. Of some 79,000 tested, about 15% had one in any assay. The source made the active and inactive calls. Rule as the data show it: active = growth inhibition above about 70%; inactive = the rest.

Tests used:
[1] = NCI Yeast Anticancer Drug Screen. Data for the rad50 strain (AID 155);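 also: 0% = growth of vehicle-only cultures of the same strain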; details: S. cerevisiae rad50 strain growth inhibition, hits give high values
Procedure, shortened: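 Cells are treated with compound, grown, and their growth is then scored against vehicle-only cultures of the same repair-deficient yeast strain.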

[2] = NCI Yeast Anticancer Drug Screen. Data for the mec2-1 strain (AID 157); details: S. cerevisiae mec2-1 strain, hits give high values
Procedure, shortened: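 Vehicle-treated cultures served as reference for growth inhibition of compound-exposed mec2-1 yeast.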

[3] = NCI Yeast Anticancer Drug Screen. Data for the sgs1 mgt1 strain (AID 161);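 also: 0% = growth of cultures given vehicle only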; details: S. cerevisiae sgs1 mgt1 strain, hits give high values
Procedure, shortened: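 Genetically altered yeast, compound exposure, growth inhibition relative to vehicle.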

[4] = NCI Yeast Anticancer Drug Screen. Data for the cln2 rad14 strain (AID 165);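 also: 0% = growth equal to vehicle treated cultures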; details: S. cerevisiae cln2 rad14 strain, hits give high values
Procedure, shortened: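 Each compound was tested on cln2 rad14 yeast. Inhibition of growth was calculated against vehicle-exposed controls.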

[5] = NCI Yeast Anticancer Drug Screen. Data for the bub3 strain (AID 167); details: S. cerevisiae bub3 mutant strain, hits give high values
Procedure, shortened: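 Part of a panel of yeast mutants defective in DNA damage repair or cell cycle regulation. Each strain is grown with compound, and inhibition is calculated relative to solvent-treated cultures.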

[6] = NCI Yeast Anticancer Drug Screen. Data for the mlh1 rad18 strain (AID 175); details: S. cerevisiae mlh1 rad18 strain growth inhibition, hits give high values
Procedure, shortened: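 Vehicle-treated cultures served as the reference for growth inhibition in a yeast strain carrying DNA damage repair alterations exposed to each compound.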

[7] = at 5.0 µM (retest, dose inferred, filed as 0.5)
[8] = at 50.0 µM (retest, dose inferred, filed as 5.0)

Measured: growth inhibition

CCOCCOC(=O)C(C)O (stereo not given)
inactive: [1]; [7] 9% | [1]; [8] -1% | [1]; at 50.0 µM 9.25% | [2]; [7] -1% | [2]; [8] -3% | [2]; at 50.0 µM 27.1% | [3]; [7] -2% | [3]; [8] 3% | [3]; at 50.0 µM -3.1% | [4]; [7] 5% | [4]; [8] 2% | [4]; at 50.0 µM 45.3% | [5]; [7] 6% | [5]; [8] 14% | [5]; at 50.0 µM 9.25% | [6]; [7] 7% | [6]; [8] -2% | [6]; at 50.0 µM -7.1%

N#CC(Cc1ccc(CC(C#N)(c2ccccc2)c2ccccn2)cc1)(c1ccccc1)c1ccccn1 (stereo not given)
inactive: [1]; [7] -1% | [1]; [8] 3% | [1]; at 50.0 µM 20.9% | [2]; [7] -2% | [2]; [8] 3% | [2]; at 50.0 µM 34.5% | [3]; [7] -4% | [3]; [8] -1% | [3]; at 50.0 µM 10.9% | [4]; [7] -6% | [4]; [8] 1% | [4]; at 50.0 µM 2.75% | [5]; [7] -2% | [5]; [8] -8% | [5]; at 50.0 µM 35.4% | [6]; [7] -2% | [6]; [8] 2% | [6]; at 50.0 µM 14.8%

O=[N+]([O-])c1cccc2c(O)cccc12
inactive: [1]; [7] 3% | [1]; [8] 58% | [1]; at 50.0 µM 59% | [2]; [7] 0% | [2]; [8] 35% | [2]; at 50.0 µM 33.4% | [3]; [7] -2% | [3]; [8] 31% | [3]; at 50.0 µM 39.1% | [4]; [7] -3% | [4]; [8] 30% | [4]; at 50.0 µM 33.8% | [5]; [7] -1% | [5]; [8] 65% | [5]; at 50.0 µM 47.2% | [6]; [7] 0% | [6]; [8] 43%
active: [6]; at 50.0 µM 73.5%

N#CC=Cc1ccc([N+](=O)[O-])s1 (mixture of isomers)
active: [1]; [8] 99% | [1]; at 50.0 µM 89.8% | [2]; [8] 98% | [2]; at 50.0 µM 90.8% | [3]; [8] 99% | [3]; at 50.0 µM 90.8% | [4]; [8] 99% | [4]; at 50.0 µM 90.8% | [5]; [7] 70% | [5]; [8] 99% | [5]; at 50.0 µM 88.5% | [6]; [8] 98% | [6]; at 50.0 µM 91.1%
inactive: [1]; [7] 41% | [2]; [7] 39% | [3]; [7] 59% | [4]; [7] 32% | [6]; [7] 50%

O=C(Nc1ccccc1)c1ccc([N+](=O)[O-])o1
inactive: [1]; [7] 12% | [2]; [7] 3% | [3]; [7] 9% | [4]; [7] -2% | [4]; [8] 31% | [5]; [7] 2% | [6]; [7] 24%
active: [1]; [8] 83% | [1]; at 50.0 µM 96.3% | [2]; [8] 73% | [2]; at 50.0 µM 95.7% | [3]; [8] 82% | [3]; at 50.0 µM 98.6% | [4]; at 50.0 µM 80.2% | [5]; [8] 79% | [5]; at 50.0 µM 91.4% | [6]; [8] 91% | [6]; at 50.0 µM 98.5%
